Paper PMC7862700, “An all-to-all approach to the identification of sequence-specific readers for epigenetic DNA modifications on cytosine”

Legend:
Experiment in all cases: DAPPL (digital affinity profiling via proximity ligation, sequencing); 10 mM Tris-HCl pH 7.5, 50 mM NaCl, 1 mM DTT, 4% glycerol, room temperature, 30 min; GST-TFs on glutathione beads, 16-mer random dsDNA library, 0.1% formaldehyde crosslink after washing; high values mean tight binding
FLI1 = target: T1, FLI1 (Homo sapiens, UniProt Q01543 1-452); conditions: protein: recombinant; tags: N-terminal GST; dsDNA, one strand shown
T1 sequence: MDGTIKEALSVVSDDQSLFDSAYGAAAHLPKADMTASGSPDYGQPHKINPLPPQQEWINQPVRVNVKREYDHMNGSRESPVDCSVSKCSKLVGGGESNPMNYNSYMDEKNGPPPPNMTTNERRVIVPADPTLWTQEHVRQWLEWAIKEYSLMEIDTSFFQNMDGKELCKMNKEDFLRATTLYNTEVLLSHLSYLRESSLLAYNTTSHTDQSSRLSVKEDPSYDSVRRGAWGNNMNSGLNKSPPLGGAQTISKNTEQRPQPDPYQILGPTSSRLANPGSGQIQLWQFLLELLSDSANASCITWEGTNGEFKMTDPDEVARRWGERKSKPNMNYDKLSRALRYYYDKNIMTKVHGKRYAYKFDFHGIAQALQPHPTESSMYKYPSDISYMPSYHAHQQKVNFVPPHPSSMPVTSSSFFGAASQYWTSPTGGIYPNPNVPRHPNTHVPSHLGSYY
How it was run: (§1)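 Yeast served to express human transcription factors as GST fusions, which were then captured on glutathione beads and labelled with DNA barcodes. Pooled with a tag-only sample, they were incubated with 200 nmole of a 16-mer random double-stranded DNA library for 30 min at room temperature in Tris/NaCl/DTT/glycerol buffer, washed, crosslinked with 0.1% formaldehyde, ligated by proximity, amplified by PCR and sequenced. Dividing each hexamer's read frequency for a factor by its frequency for the tag-only sample gives the binding signal.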

ERG = target: T2, ERG (Homo sapiens, UniProt P11308 1-479); conditions: protein: recombinant; tags: N-terminal GST; dsDNA, one strand shown
T2 sequence: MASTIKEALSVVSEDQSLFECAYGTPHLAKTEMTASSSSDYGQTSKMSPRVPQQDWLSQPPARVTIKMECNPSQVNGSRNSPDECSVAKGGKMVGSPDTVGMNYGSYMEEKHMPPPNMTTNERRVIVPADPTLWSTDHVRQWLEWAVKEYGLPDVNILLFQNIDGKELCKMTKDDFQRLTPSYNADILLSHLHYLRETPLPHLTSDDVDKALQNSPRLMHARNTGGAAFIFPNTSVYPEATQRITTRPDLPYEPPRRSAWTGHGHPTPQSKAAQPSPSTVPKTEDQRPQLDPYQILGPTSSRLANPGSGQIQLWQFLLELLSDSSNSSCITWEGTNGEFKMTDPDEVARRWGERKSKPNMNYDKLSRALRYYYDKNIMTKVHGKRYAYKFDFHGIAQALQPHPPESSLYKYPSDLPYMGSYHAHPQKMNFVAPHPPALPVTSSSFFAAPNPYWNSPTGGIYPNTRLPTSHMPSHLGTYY
How it was run: as §1

ELF1 = ELF1 (Homo sapiens, UniProt P32519 1-619); conditions: protein: recombinant; tags: N-terminal GST; dsDNA, one strand shown
ELF1, sequence (P32519 whole entry): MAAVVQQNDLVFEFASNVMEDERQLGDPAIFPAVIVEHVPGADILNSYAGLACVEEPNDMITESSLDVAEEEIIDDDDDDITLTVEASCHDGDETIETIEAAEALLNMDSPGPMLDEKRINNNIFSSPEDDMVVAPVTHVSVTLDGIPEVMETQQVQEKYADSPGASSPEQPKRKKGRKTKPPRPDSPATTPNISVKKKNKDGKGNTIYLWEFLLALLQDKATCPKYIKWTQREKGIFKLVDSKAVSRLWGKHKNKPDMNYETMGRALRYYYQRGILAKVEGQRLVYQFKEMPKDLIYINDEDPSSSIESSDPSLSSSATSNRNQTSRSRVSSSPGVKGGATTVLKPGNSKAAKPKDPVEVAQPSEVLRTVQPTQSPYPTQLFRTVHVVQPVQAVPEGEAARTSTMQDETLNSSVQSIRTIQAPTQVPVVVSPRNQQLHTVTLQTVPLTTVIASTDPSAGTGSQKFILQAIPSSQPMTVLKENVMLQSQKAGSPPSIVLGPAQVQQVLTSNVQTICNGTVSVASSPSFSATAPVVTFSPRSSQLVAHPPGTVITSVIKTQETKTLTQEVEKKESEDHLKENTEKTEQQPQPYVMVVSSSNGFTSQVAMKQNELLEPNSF
How it was run: as §1

EHF = target: T3, EHF (Homo sapiens, UniProt Q9NZC4 1-300); conditions: protein: recombinant; tags: N-terminal GST; dsDNA, one strand shown
T3 sequence: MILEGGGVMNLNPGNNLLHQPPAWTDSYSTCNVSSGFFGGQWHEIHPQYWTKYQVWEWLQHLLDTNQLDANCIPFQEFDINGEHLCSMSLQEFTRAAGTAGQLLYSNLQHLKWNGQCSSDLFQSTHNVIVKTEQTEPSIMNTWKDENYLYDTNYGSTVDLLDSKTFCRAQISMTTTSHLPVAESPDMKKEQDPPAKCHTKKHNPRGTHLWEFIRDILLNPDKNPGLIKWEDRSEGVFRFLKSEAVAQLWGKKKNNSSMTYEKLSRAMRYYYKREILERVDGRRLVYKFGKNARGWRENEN
How it was run: as §1

SPI1 = SPI1 (Homo sapiens, UniProt P17947 1-270); conditions: protein: recombinant; tags: N-terminal GST; dsDNA, one strand shown
How it was run: as §1

SPIB = SPIB (Homo sapiens, UniProt Q01892 1-262); conditions: protein: recombinant; tags: N-terminal GST; dsDNA, one strand shown
SPIB, sequence (Q01892 whole entry): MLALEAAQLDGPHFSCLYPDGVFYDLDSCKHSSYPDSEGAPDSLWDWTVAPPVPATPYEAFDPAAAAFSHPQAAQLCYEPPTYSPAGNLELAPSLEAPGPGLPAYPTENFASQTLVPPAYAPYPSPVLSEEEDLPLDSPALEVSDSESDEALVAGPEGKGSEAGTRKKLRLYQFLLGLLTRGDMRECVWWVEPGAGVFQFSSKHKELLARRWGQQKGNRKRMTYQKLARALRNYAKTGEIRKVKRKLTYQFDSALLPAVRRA
How it was run: as §1

ETV5 = ETV5 (Homo sapiens, UniProt P41161 1-510); conditions: protein: recombinant; tags: N-terminal GST; dsDNA, one strand shown
ETV5, sequence (P41161 whole entry): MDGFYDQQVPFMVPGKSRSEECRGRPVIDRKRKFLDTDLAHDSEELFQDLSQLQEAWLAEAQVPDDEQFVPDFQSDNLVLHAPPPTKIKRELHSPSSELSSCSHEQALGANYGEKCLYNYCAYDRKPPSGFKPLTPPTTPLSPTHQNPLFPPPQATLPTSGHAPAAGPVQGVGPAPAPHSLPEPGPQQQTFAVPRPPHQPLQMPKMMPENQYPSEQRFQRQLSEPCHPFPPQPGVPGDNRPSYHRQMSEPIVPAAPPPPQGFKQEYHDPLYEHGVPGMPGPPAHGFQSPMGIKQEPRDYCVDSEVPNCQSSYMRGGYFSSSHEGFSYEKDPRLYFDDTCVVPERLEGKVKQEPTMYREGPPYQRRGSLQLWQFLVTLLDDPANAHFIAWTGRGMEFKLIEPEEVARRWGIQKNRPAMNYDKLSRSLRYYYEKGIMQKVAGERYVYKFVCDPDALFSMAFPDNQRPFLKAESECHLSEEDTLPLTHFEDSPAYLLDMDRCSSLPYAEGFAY
How it was run: as §1

HSF1 = HSF1 (Homo sapiens, UniProt Q00613 1-529); conditions: protein: recombinant; tags: N-terminal GST; chain copies: 3; dsDNA, one strand shown
HSF1, sequence (Q00613 whole entry): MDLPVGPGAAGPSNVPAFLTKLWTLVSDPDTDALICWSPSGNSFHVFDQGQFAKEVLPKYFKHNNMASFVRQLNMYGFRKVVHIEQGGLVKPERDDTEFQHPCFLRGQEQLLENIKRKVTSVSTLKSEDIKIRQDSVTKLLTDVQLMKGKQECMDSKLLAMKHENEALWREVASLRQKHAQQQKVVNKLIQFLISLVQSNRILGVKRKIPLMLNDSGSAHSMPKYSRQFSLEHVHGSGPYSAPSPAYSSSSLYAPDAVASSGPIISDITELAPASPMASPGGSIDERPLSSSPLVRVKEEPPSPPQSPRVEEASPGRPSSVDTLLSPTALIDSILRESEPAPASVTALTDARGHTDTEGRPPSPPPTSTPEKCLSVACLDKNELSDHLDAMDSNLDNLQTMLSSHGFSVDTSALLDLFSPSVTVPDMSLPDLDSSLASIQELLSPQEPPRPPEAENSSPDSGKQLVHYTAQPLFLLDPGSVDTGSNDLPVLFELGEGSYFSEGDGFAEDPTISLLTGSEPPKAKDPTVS
How it was run: as §1

SPIC = target: T4, SPIC (Homo sapiens, UniProt Q8N5J4 1-248); conditions: protein: recombinant; tags: N-terminal GST; dsDNA, one strand shown
T4 sequence: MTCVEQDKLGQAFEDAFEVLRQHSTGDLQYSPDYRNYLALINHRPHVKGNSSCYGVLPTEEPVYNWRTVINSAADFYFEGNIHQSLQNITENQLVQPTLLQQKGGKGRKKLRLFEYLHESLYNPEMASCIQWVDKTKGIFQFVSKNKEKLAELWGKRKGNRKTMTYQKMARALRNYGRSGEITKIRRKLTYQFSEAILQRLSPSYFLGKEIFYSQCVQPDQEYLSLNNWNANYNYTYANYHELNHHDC
How it was run: as §1

ELF4 = ELF4 (Homo sapiens, UniProt Q99607 1-663); conditions: protein: recombinant; tags: N-terminal GST; dsDNA, one strand shown
ELF4, sequence (Q99607 whole entry): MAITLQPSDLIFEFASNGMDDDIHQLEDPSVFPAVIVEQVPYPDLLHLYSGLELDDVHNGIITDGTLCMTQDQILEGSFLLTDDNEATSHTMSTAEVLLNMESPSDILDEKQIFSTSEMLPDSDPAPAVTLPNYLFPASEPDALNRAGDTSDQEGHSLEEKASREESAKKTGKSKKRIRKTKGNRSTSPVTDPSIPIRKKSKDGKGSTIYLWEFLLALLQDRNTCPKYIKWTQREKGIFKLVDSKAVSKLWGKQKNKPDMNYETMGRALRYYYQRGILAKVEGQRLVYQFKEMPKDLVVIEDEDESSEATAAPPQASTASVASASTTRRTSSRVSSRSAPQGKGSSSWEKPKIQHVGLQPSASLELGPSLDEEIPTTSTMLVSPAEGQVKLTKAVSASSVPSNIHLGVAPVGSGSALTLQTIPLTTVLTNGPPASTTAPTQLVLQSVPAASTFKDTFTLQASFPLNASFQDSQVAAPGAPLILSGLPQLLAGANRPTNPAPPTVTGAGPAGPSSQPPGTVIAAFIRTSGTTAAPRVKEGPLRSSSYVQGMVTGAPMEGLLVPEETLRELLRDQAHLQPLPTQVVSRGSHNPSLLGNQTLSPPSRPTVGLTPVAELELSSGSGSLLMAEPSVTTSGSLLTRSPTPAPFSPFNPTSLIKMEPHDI
How it was run: as §1

ELK4 = target: T5, ELK4 (Homo sapiens, UniProt P28324-2 1-405); conditions: protein: recombinant; tags: N-terminal GST; dsDNA, one strand shown
T5 sequence: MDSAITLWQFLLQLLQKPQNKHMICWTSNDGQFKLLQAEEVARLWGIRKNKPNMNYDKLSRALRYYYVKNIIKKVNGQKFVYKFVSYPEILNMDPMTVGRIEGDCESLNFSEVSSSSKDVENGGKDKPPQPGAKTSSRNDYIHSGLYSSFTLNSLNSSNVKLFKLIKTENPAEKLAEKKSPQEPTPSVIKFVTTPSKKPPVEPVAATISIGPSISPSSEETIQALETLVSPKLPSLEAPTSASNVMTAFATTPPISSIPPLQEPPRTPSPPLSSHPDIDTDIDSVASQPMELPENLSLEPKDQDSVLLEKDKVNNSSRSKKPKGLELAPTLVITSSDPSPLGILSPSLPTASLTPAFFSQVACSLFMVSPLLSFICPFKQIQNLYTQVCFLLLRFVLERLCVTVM
How it was run: as §1

ETV2 = target: T6, ETV2 (Homo sapiens, UniProt O00321 1-342); conditions: protein: recombinant; tags: N-terminal GST; dsDNA, one strand shown
T6 sequence: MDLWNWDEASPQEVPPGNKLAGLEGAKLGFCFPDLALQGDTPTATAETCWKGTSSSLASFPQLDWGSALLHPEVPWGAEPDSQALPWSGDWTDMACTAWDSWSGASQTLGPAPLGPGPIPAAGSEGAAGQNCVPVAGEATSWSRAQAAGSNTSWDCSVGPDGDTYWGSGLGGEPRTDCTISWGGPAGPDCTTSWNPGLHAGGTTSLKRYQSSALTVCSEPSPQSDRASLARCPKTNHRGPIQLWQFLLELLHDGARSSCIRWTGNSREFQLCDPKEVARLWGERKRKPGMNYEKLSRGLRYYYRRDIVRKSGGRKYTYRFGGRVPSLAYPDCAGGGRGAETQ
How it was run: as §1

CRX = CRX (Homo sapiens, UniProt O43186 1-299); conditions: protein: recombinant; tags: N-terminal GST; dsDNA, one strand shown
CRX, sequence (O43186 whole entry): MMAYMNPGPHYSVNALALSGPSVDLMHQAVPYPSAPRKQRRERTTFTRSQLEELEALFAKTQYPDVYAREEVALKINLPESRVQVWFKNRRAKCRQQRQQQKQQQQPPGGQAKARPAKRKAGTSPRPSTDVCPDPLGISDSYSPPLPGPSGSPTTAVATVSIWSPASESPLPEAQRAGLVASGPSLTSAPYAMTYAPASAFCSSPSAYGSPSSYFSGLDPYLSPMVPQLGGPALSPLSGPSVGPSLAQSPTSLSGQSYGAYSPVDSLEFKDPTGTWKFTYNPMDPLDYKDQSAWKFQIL
How it was run: as §1

ETV1 = ETV1 (Homo sapiens, UniProt P50549 1-477); conditions: protein: recombinant; tags: N-terminal GST; dsDNA, one strand shown
ETV1, sequence (P50549 whole entry): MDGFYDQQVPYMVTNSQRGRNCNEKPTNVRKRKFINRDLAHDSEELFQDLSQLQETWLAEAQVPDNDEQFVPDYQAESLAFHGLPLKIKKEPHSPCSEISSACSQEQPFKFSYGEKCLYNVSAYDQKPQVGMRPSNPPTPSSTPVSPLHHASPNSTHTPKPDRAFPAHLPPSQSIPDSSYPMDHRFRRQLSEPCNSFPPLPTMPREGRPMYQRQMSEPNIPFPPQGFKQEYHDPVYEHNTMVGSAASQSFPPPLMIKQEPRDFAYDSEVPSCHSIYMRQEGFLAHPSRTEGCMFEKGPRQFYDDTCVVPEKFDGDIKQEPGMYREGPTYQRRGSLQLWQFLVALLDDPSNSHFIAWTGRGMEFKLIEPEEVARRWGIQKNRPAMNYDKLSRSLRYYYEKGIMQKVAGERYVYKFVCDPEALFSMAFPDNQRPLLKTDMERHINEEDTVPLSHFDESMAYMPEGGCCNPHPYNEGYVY
How it was run: as §1

ELK1 = target: T7, ELK1 (Homo sapiens, UniProt P19419 1-428); conditions: protein: recombinant; tags: N-terminal GST; dsDNA, one strand shown
T7 sequence: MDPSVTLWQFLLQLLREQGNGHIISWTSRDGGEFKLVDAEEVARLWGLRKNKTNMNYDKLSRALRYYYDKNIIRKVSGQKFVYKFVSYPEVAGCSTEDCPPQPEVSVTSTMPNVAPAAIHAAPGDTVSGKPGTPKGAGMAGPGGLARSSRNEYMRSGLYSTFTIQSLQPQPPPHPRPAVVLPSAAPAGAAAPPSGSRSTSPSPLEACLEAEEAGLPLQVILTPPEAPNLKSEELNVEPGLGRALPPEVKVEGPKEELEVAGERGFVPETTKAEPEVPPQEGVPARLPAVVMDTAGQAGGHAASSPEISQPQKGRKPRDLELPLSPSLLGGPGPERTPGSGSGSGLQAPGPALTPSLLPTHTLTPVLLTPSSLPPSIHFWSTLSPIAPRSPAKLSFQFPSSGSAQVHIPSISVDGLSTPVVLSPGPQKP
How it was run: as §1

GABPA = target: T8, GABPA (Homo sapiens, UniProt Q06546 1-454); conditions: protein: recombinant; tags: N-terminal GST; dsDNA, one strand shown
T8 sequence: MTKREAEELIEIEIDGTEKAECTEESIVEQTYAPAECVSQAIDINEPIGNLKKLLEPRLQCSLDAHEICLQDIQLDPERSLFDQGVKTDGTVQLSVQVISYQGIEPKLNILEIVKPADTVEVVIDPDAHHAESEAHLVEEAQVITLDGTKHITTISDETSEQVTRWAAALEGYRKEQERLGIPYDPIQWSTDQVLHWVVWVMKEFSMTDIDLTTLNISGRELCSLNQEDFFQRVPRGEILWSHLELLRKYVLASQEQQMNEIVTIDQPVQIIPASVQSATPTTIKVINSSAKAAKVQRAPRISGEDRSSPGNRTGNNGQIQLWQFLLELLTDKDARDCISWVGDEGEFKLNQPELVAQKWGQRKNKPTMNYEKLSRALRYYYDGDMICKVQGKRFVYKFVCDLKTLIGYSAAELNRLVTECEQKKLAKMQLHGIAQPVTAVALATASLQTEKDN
How it was run: as §1

ELK3 = target: T9, ELK3 (Homo sapiens, UniProt P41970 1-407); conditions: protein: recombinant; tags: N-terminal GST; dsDNA, one strand shown
T9 sequence: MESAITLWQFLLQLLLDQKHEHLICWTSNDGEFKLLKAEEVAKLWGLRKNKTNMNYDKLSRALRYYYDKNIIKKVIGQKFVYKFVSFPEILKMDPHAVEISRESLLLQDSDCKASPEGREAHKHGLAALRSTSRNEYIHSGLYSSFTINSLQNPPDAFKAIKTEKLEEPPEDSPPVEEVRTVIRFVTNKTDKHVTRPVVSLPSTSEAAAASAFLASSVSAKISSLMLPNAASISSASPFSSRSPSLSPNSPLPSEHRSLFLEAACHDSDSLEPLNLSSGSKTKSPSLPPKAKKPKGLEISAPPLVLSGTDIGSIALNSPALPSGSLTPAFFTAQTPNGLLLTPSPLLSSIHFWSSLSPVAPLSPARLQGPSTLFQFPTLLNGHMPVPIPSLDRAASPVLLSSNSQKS
How it was run: as §1

FEV = target: T10, FEV (Homo sapiens, UniProt Q99581 1-238); conditions: protein: recombinant; tags: N-terminal GST; dsDNA, one strand shown
T10 sequence: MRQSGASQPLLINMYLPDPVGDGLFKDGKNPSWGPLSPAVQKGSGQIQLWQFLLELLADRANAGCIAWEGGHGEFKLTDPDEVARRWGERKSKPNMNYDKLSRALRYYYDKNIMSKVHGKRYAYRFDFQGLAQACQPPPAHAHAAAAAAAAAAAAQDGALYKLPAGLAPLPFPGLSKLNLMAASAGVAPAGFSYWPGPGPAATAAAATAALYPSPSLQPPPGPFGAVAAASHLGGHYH
How it was run: as §1

GAAAGA
binding signal (FLI1): 1.01 fold enrichment (6-mer frequency, TF over GST control) | binding signal (ERG): 1.02 fold enrichment (6-mer frequency, TF over GST control) | binding signal (ELF1): 1.08 fold enrichment (6-mer frequency, TF over GST control) | binding signal (EHF): 1.01 fold enrichment (6-mer frequency, TF over GST control) | binding signal (SPI1): 1.14 fold enrichment (6-mer frequency, TF over GST control) | binding signal (SPIB): 1.02 fold enrichment (6-mer frequency, TF over GST control) | binding signal (ETV5): 1.04 fold enrichment (6-mer frequency, TF over GST control) | binding signal (HSF1): 1.4 fold enrichment (6-mer frequency, TF over GST control) | binding signal (SPIC): 1.05 fold enrichment (6-mer frequency, TF over GST control) | binding signal (ELF4): 1.07 fold enrichment (6-mer frequency, TF over GST control) | binding signal (ELK4): 1.01 fold enrichment (6-mer frequency, TF over GST control) | binding signal (ETV2): 1.07 fold enrichment (6-mer frequency, TF over GST control) | binding signal (CRX): 1.01 fold enrichment (6-mer frequency, TF over GST control) | binding signal (ETV1): 1.03 fold enrichment (6-mer frequency, TF over GST control)

TAACTC
binding signal (FLI1): 1.3 fold enrichment (6-mer frequency, TF over GST control) | binding signal (ELK1): 1.22 fold enrichment (6-mer frequency, TF over GST control) | binding signal (GABPA): 1.23 fold enrichment (6-mer frequency, TF over GST control) | binding signal (ERG): 1.11 fold enrichment (6-mer frequency, TF over GST control) | binding signal (ELF1): 1.29 fold enrichment (6-mer frequency, TF over GST control) | binding signal (EHF): 1.16 fold enrichment (6-mer frequency, TF over GST control) | binding signal (SPI1): 1.18 fold enrichment (6-mer frequency, TF over GST control) | binding signal (SPIB): 1.21 fold enrichment (6-mer frequency, TF over GST control) | binding signal (ELK3): 1.18 fold enrichment (6-mer frequency, TF over GST control) | binding signal (FEV): 1.1 fold enrichment (6-mer frequency, TF over GST control) | binding signal (ETV5): 1.21 fold enrichment (6-mer frequency, TF over GST control) | binding signal (HSF1): 1.34 fold enrichment (6-mer frequency, TF over GST control) | binding signal (SPIC): 1.25 fold enrichment (6-mer frequency, TF over GST control) | binding signal (ELF4): 1.29 fold enrichment (6-mer frequency, TF over GST control) | binding signal (ELK4): 1.34 fold enrichment (6-mer frequency, TF over GST control) | binding signal (CRX): 1.58 fold enrichment (6-mer frequency, TF over GST control) | binding signal (ETV1): 1.23 fold enrichment (6-mer frequency, TF over GST control)
